Source: PubChem BioAssay AID1259415 (National Center for Advancing Translational Sciences (NCATS), 2018)
The campaign covered roughly 410,000 compounds. About 18,000 (4.4%) were called active. Roughly 7% stayed inconclusive and do not appear here. Many of the other results were omitted from the sample, so actives are more common in it than they were. Values without a mark were called inactive. No stated cut-off is given here; in the data, active means activity change below about -60%; inconclusive means no clear call, values can overlap the other calls; inactive means above about -39%.

Test: qHTS Assay for inhibitors of the human cytomegalovirus (HCMV)
Details: HFF cells, HCMV-luciferase reporter, 72 h; at 57.5 µM; active compounds read low
Outline: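 HFF cells seeded 16 h at 37C, treated with compounds, infected with luciferase-reporter HCMV at MOI 1 PFU/cell; luciferase read at 72 h post infection, normalized to buffer-only and Salinomycin controls.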
On the % scale 0 is the no-effect control and ±100 the full control effect.

Row | Compound | activity change, negative = inhibition
1 | Cc1ccc(OCC(=O)N2CCN(C(=O)c3cccnc3)CC2)cc1 | -12.6%
2 | CCN(CC)S(=O)(=O)c1ccc(C(=O)N2CCN(C3=NS(=O)(=O)c4ccccc43)CC2)cc1 | -15.4%
3 | COc1ccc(NS(=O)(=O)c2cc(NC(=O)CC(=O)c3ccc([N+](=O)[O-])cc3)ccc2C)cc1 | -28.9%
4 | Cc1ccc(-n2nnnc2CNC(=O)c2ccccc2C)cc1C | -15.5%
5 | COc1ccc(-n2nc(C(=O)NCCc3ccc(Cl)cc3)c3c4ccccc4n(C)c3c2=O)cc1Cl | 1.81%
6 | COc1ccc(N(C)C(=O)C2CCN(S(=O)(=O)c3cc(Br)cc4c3N(C(C)=O)CC4)CC2)cc1 | 8.13%
7 | COc1ccccc1-c1cc(C(F)(F)F)nc(S(=O)(=O)CCCC(=O)Nc2ccc(F)cc2F)n1 | -93% (active)
8 | Cc1[nH]c2ccc(S(N)(=O)=O)cc2c1C | 28%
9 | Cn1c(=O)c2c(-c3ccccc3Br)n(Cc3ccccc3)cc2n(C)c1=O | -17.1%
10 | COc1cccc(N(C(=O)C2COc3ccccc3O2)C(C(=O)NC2CCCCC2)c2ccc(O)cc2)c1 (centres undefined) | -15.7%
11 | COc1ccc(C(C(=O)NC2CCCCC2)N(C(=O)CCl)c2ccccc2Cl)cc1 (centres undefined) | -97.5% (active)
12 | COc1cccc(CNC(=O)CN2C(=O)CCc3cc(S(=O)(=O)N4CCOCC4)ccc32)c1 | 7.53%
13 | Cc1c(C(=O)NCc2ccccc2Br)oc2ccc3c(c12)C(=O)CC(C)(C)O3 | -2.86%
14 | COc1ccc(-c2noc(-c3ccc(N4CCN(c5ccccc5)CC4)c([N+](=O)[O-])c3)n2)cc1OC | 14.1%
15 | Cc1c(Cl)cccc1NC(=O)CCS(=O)(=O)c1ccc2c(c1)oc(=O)n2C | -4.78%
16 | C#Cc1cc(N2CCN(C(=O)c3ccoc3)CC2)n2nc(-c3cccc(Cl)c3)cc2n1 | -102% (active)
17 | COc1ccc(Cl)cc1-n1c(CCC(=O)O)ccc1-c1ccc(C)cc1 | 10.6%
18 | Oc1c(C(c2ccc(F)cc2)N2CCN(Cc3ccccc3)CC2)sc2nc(-c3ccco3)nn12 (centres undefined) | -3%
19 | O=C(NC1CCCCC1)N1Cc2cc(N3CCCCC3)ccc2-n2nncc2C1 | 40.9%
20 | NS(=O)(=O)c1ccc(N=Nc2c(O)[nH]c3ccc(Br)cc23)cc1 | -60.1% (active)
21 | COc1ccc(-c2c(C)c3ccc(O)c(CN4CCCC4)c3oc2=O)cc1OC | 8.47%
22 | COc1ccc([N+](=O)[O-])cc1NCC(=O)c1ccc(C)cc1 | 23.3%
23 | O=C(NCc1nnnn1-c1ccc(Cl)cc1)c1ccc2c(c1)OCO2 | 21%
24 | OC(c1ccccc1)(c1ccccc1)C1CCN(CCCOc2ccccc2)CC1 | 2.18%
25 | Cc1cccc(N2CCN(C(=O)CCSCc3ccccc3F)CC2)c1C | 11.2%
26 | CC(=O)/C(=N\Nc1ccc(Cl)cc1Cl)Sc1cccc2cccnc12 | -103% (active)
27 | Cc1ccc(CCNC(=O)C2CCN(c3nnc(-n4cccc4CNc4ccc(C)cc4)s3)CC2)cc1 | -72.7% (active)

Row | Compound | activity change, negative = inhibition
28 | CC(C)C[C@H]1CN([C@@H](CC(C)C)CN2CCC[C@@H]2CN2C(=O)C(=O)NC[C@@H]2Cc2ccccc2)C(=O)C(=O)N1CCc1ccccc1 | -63.2% (active)
29 | COc1ccc(CNC(=O)c2ccc(NC(=O)N3CC4CCCN4c4ccccc43)cc2)cc1 (centres undefined) | -1.77%
30 | CCCCCn1c(=O)[nH]c2cc(C(=O)NCCCN3CCCCC3C)ccc2c1=O (centres undefined) | -19.8%
31 | Cc1nn(-c2ccccc2)nc1C(=O)OCC(=O)N1CCCCC1C (centres undefined) | 37.5%
32 | Cc1nc2ccccc2nc1N/N=C/c1ccc(O)cc1O | -86.2% (active)
33 | COc1ccc(CCNc2ncnc3c2cnn3-c2ccc(C)cc2)cc1 | -8.18%
34 | Cc1cccc2cc3c(N)c(C(=O)N4CCCc5ccccc54)sc3nc12 | -66.1% (active)
35 | CC(C)C[C@H]1CN([C@@H](Cc2ccccc2)CN2CCC[C@@H]2CN2C(=O)C(=O)NC[C@@H]2Cc2ccc(O)cc2)C(=O)C(=O)N1CCc1ccccc1 | -26.7%
36 | O=C(NCc1ccccc1)C1=C[C@@H](C2CCCCC2)C[C@@H](OCc2ccc(CO)cc2)O1 | -86.3% (active)
37 | CC(=O)N1CCc2ccc(N)cc21 | -18%
38 | COc1ccc(NC(=O)CSc2nccn2Cc2ccc3c(c2)OCO3)cc1 | 2.57%
39 | Cc1cc(Cl)ccc1NC(=O)Cc1ccc(NC(=O)N2CCCCc3ccccc32)cc1 | 25.1%
40 | COc1ccc(S(=O)(=O)N2C[C@H]3CON(C)[C@H]3C[C@H]2c2cccc(Br)c2)cc1 | -8.56%
41 | COc1cccc(NC(=O)CN(C)C(C)C(=O)Nc2ccc(C#N)cc2)c1 (centres undefined) | -15.8%
42 | Cc1ccc(C)c2sc(NC(=O)c3ccc(S(=O)(=O)N4CCCC4)cc3)nc12 | 37.4%
43 | Cc1ccccc1CNC(=O)CCCn1nc(C)c2sc3ccccc3c2c1=O | 14.7%
44 | Cc1cccc(-n2ncc(C(=O)N3CCN(c4ccc(Cl)cc4)CC3)c2C2CCN(C(=O)OC(C)(C)C)CC2)c1 | 0%
45 | Cc1cc(OC(C)C(=O)Nc2sc3c(c2C(N)=O)CCCC3)ccc1Cl (centres undefined) | -5.13%
46 | COc1ccc(-c2cc(C(=O)Nc3sc4c(c3C(N)=O)CCCC4)no2)cc1 | 21.3%
47 | COc1ccc(-c2nc(C)c(CCNC(=O)c3ccc(C(F)(F)F)cc3)s2)cc1OC | 14.8%
48 | CC1=C(C(=O)OCc2ccc(C)cc2)C(c2c(Cl)cccc2Cl)CC(=O)N1 (centres undefined) | -18.7%
49 | CC(=O)Nc1ccc(S(=O)(=O)NC2(C(F)(F)F)C(=O)NC(C)=C2C#N)cc1 (centres undefined) | -29.9%
50 | Cc1cccc(NC(=O)Cn2c(C(F)(F)F)nc3ccccc32)c1C | -9.72%
51 | COc1ccc2c(c1)CCc1c(C(=O)Nc3cc(C)ccc3O)noc1-2 | -8.9%
52 | O=S(=O)(Nc1ccc(-c2ccc(N3CCOCC3)nn2)cc1)c1cc(Cl)ccc1Cl | -19.8%
53 | O=C(NCCCN1CCCCC1)C1CC(=O)N(CCc2ccccc2)C1 (centres undefined) | 0.846%
54 | O=C(NC1CCCCC1)C1CC(=O)N(CCc2ccccc2)C1 (centres undefined) | -109% (active)
